In PubChem BioAssay (NCI) one finds growth data, which are given here for eight compounds.

What all share (experiment): NCI-60 one-dose screen, 48 h (100 = growth as untreated, 0 = no growth, -100 = all killed)
The test system of assay [1] is HCT-15 colon. As to conditions: 10 µM unless noted.
For assay [2], the system named is HT29 colon. As to conditions: 10 µM unless noted.
Assay [3] has as its system SNB-75 CNS. Conditions: 10 µM unless noted.
For assay [4], the system named is SNB-19 CNS. As to conditions: 10 µM unless noted.
Assay [5] concerns U251 CNS. Conditions: 10 µM unless noted.
Assay [6] concerns PC-3 prostate. As to conditions: 10 µM unless noted.
The test system of assay [7] is SK-MEL-5 melanoma. As to conditions: 10 µM unless noted.
Assay [8] deals with UACC-62 melanoma. Conditions: 10 µM unless noted.
The subject of assay [9] is LOX IMVI melanoma. As to conditions: 10 µM unless noted.
Assay [10] relates to SK-MEL-28 melanoma. As to conditions: 10 µM unless noted.
Assay [11] concerns SK-MEL-2 melanoma. Conditions: 10 µM unless noted.
The test system of assay [12] is EKVX NSCLC. As to conditions: 10 µM.
The test system of assay [13] is SN12C renal. Conditions: 10 µM unless noted.
Assay [14] has as its system UO-31 renal. Conditions: 10 µM unless noted.
Assay [15] deals with TK-10 renal. As to conditions: 10 µM unless noted.
For assay [16], the system named is ACHN renal. Conditions: 10 µM unless noted.
The test system of assay [17] is CAKI-1 renal. As to conditions: 10 µM unless noted.
For assay [18], the system named is A498 renal. Conditions: 10 µM unless noted.
Assay [19] relates to CCRF-CEM leukemia. Conditions: 10 µM.
Assay [20] has as its system MOLT-4 leukemia. As to conditions: 10 µM unless noted.

The panel holds about 83,000 compounds, 20% with a hit somewhere; the sample as a whole holds those more often.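 For each line, cells grew in 96-well plates with the test compound present at a single concentration for 48 hours.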 A number with no mark means an inactive call. Calls of active or inactive are those of the source. The calls were made as follows: active = growth percent below 10; inactive = the rest.

On to `O=C(Nn1cnc2ccccc21)N1CCCC1`, for which the growth in [1] is 112%; in assay [2], 109%; in assay [3], 107%; in assay [4], 110%; in assay [5], 99.8%; in [6], 106%. The growth is 113% in assay [7]; 105% in assay [8]; 98.1% in assay [9]; 116% in assay [10]; 116% in [11]; 94% in assay [12]. Further, the growth in [13] is 106%; in [14] it was 88.1%; in [15], 113%; in assay [16], 99.1%; in [17] it was 98.8%; in [18] it was 115%. Also, the growth in assay [19] was 127%; in assay [20], 87.1%.
On to `Cc1ncc(C(=O)Nc2ccc(CN3CCN(C)CC3)c(C(F)(F)F)c2)cc1C#Cc1cnc(NC2CC2)c2ncccc12`, for which the growth in [1] is -91.9% (active); in assay [2] it was -80.7% (active); in [3], -96.5% (active); in [4], -97.2% (active); in assay [5] it was -95% (active); in [6], -66.9% (active). Further, the growth in assay [7] is -98.5% (active); in [8] it was -62.8% (active); in assay [9], -81% (active); in assay [10] it was -91.5% (active); in [11], -27.3% (active); in assay [12], -86% (active). Besides, the growth in [13] was -85.3% (active); in assay [14] it was -97% (active); in [15], -92.2% (active); in [16] it was -100% (active); in assay [17] it was -0.579% (active); in [18], -60.4% (active). For the same compound, the growth in assay [19] is -43% (active); in assay [20], -65.4% (active).
Take `CCC(CCCN1C(=O)c2ccccc2C1=O)Nc1cc(OC)cc2c(C)ccnc12` (stereo not given): the growth was 91.5% in assay [1]; 100% in [2]; 92.2% in assay [3]; 102% in [4]; 90.7% in assay [5]; 89.1% in assay [6]. For the same compound, the growth in [7] is 85.3%; in assay [8], 69.5%; in assay [9], 95.8%; in assay [10], 101%; in assay [11] it was 87%; in assay [12], 84.5%. For the same compound, the growth in [13] was 97.8%; in assay [14] it was 115%; in assay [15] it was 120%; in [16], 100%; in assay [17] it was 75.7%; in assay [18], 60%. Moreover, the growth was 105% in assay [19] and 66.3% in assay [20].
Regarding `COc1ccc(Cn2cc3c(c2)-c2oncc2CC3)cc1OC`, the growth in assay [1] is 16.3%; in assay [2], 7.91% (active); in assay [3], 0.447% (active); in assay [4] it was 42%; in [5] it was 18.9%; in [6], 25.5%. Further, the growth in [7] is 9.72% (active); in assay [8], 40.6%; in assay [9], 37.3%; in assay [10], 50.3%; in assay [11], 43%; in [12] it was 43.7%. Also, the growth in assay [13] is 38.9%; in [14], 44.1%; in assay [15] it was 65.2%; in assay [16], 44.3%; in assay [17] it was 21.9%; in assay [18], 21.4%. The figures for the growth in assay [19] and in [20] were 14.9% and 31%, respectively.
Turning to `CCC(C)C1NC(=O)C(CC(C)C)NC(=O)C(C)NC(=O)C(C(C)C)NC(=O)C(CCCCN)NC(=O)C(CC(C)C)NC(=O)C(C(C)C)NC(=O)[C@H](C)NC(=O)C(C(C)CC)NC(=O)C(CCCN=C(N)N)NC(=O)C(CCCCN)NC(=O)C(CCCN=C(N)N)NC(=O)C(CCCCN)NC(=O)C([C@H](C)CC)NC(=O)C(CCCCN)NC1=O` (stereo not given in full), the growth in [1] was 26.7%; in assay [2], 3.41% (active); in [3], 28.8%; in [4] it was 17.4%; in assay [5], 3.51% (active); in [6] it was -4.78% (active). For the same compound, the growth in assay [7] was 1.67% (active); in assay [8], 21.3%; in assay [9], 35.4%; in assay [10] it was 41.3%; in assay [11], 37.3%; in assay [12], 15.3%. Further, the growth was 10.9% in assay [13]; 21.8% in [14]; 20.2% in assay [15]; 3.41% (active) in assay [16]; 8.2% (active) in assay [17]; 20.8% in assay [18]. The growth in [19] was 8.98% (active); in [20] it was -6.28% (active).
Consider `CC(=O)OCC1O[C@@H](OC(C)=O)[C@@H](NC(=O)NS(=O)(=O)c2ccccc2)C(OC(C)=O)[C@@H]1OC(C)=O` (stereo not given in full), for which the growth is 96.6% in assay [1]; 111% in assay [2]; 91.2% in [3]; 98.7% in assay [4]; 106% in [5]; 102% in [6]. Also, the growth in assay [7] is 102%; in assay [8], 101%; in [9] it was 99.6%; in assay [10] it was 108%; in assay [11] it was -51.6% (active); in assay [12], 96.4%. Further, the growth was 97.2% in assay [13]; 90.9% in assay [14]; 98.6% in assay [15]; 104% in assay [16]; 94.9% in assay [17]; 71.9% in [18]. Further, the growth in [19] is 97%; in assay [20], 98.6%.
On to `C/C(=N\Nc1cccc(Cl)n1)c1ccccn1`, for which the growth is 23.5% in assay [1]; 26.2% in assay [2]; 36.6% in assay [3]; 23.1% in assay [4]; 14.5% in [5]; 29.3% in [6]. Besides, the growth was -51.6% (active) in assay [7]; -24.1% (active) in assay [8]; 0.322% (active) in assay [9]; 14.2% in assay [10]; 21% in assay [11]; 5.56% (active) in assay [12]. The growth in assay [13] is 13.6%; in assay [14], -1.99% (active); in assay [15], 22.7%; in assay [16], 6.24% (active); in [17] it was 12.7%; in assay [18], -1.3% (active). Besides, the growth in [19] was 6.2% (active); in assay [20], 4.01% (active).
For the compound `c1ccc(C(=NNc2nc3ccccc3o2)c2ccccn2)nc1`, the growth in assay [1] is 16.8%; in assay [2], 23%; in assay [3] it was 31.7%; in assay [4], 24.5%; in assay [5] it was 10.6%; in assay [6], 29.2%. Besides, the growth is -58% (active) in [7]; -8.29% (active) in assay [8]; 0.582% (active) in assay [9]; 25.2% in assay [10]; 37.7% in assay [11]; 8% (active) in [12]. In addition, the growth in assay [13] is 16.1%; in assay [14] it was 2.19% (active); in assay [15] it was 41.8%; in assay [16], 8.01% (active); in assay [17] it was 5.09% (active); in [18], -27% (active). For the same compound, the results for the growth in assay [19] and in assay [20] were 3.17% (active) and 12.3%, respectively.
